Test [1] addresses Retinoic acid receptor RXR-alpha (Homo sapiens) (UniProt P19793). Kind of test: qHTS assay to identify small molecule agonists of the RXR signaling pathway (AID 1159527; calls by dose curve; further: nearly all actives have a fitted effect of over 35% in size). Particulars: HEK293T RXRa-UAS-bla, beta-lactamase ratio, 16 h; series mostly up to 76.8 µM. The procedure, abridged: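 16 hr incubation of compound-treated RXR-alpha-UAS-bla HEK 293T cells (2% charcoal-stripped FBS, 37 C) preceded a 2 hr room-temperature LiveBLAzer FRET substrate step and blue/green fluorescence measurement.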

Test [2] can be described thus: qHTS assay to identify small molecule agonists of the RXR signaling pathway - cell viability counter screen (AID 1159529). Further: nearly all actives have a fitted effect of over 50% in size. To be noted: RXR-alpha-bla HEK293T viability, CellTiter-Glo, 16 h; series mostly up to 76.8 µM. Put shortly:
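In this parallel viability measure, GeneBLAzer RXR-alpha HEK 293T cells (2% charcoal-stripped FBS) were given a 5 hr preincubation, treated with compounds 16 hr at 37 C, and read by CellTiter-Glo luminescence.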

Test [3] can be described thus: qHTS assay to identify small molecule antagonists of the retinoid acid receptor (RAR) signaling pathway - cell viability counter screen (AID 1159551). Further: nearly all actives have a fitted effect of over 35% in size. To be noted: C3RL4 cells viability, ATP luminescence (CellTiter-Glo), 6 h; series mostly up to 92.4 µM. The procedure, abridged:
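In this counter screen, the RARE-luciferase line C3RL4 was exposed for 6 h at 37 C and 5% CO2 to compounds with retinol at 1 uM final. Cellular ATP, read by luminescence, served as the viability measure.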

The nature of test [4]: qHTS assay to identify small molecule antagonists of the retinoic acid receptor (RAR) signaling pathway (AID 1159552; further: nearly all actives have a fitted effect of over 50% in size). Particulars: C3RL4 RARE luciferase reporter, retinol-stimulated, 6 h; series mostly up to 92.4 µM. Put shortly: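 C3RL4 RARE-luc cells, overnight plating; retinol 1 uM final added right after compound; 6 hr 37 C; luciferase read at 30 min RT.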
The nature of test [5]: qHTS assay to identify small molecule agonists of the retinoic acid receptor (RAR) signaling pathway (AID 1159553). To be noted: C3RL4 RARE luciferase reporter, agonist, 6 h; series mostly up to 73.3 µM. The procedure, abridged:
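In this cell-based screen, 1,000 C3RL4 cells per well were cultured overnight, dosed with test chemicals in DMSO for 6 hr, and assessed for RARE luciferase luminescence.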

Test [6] can be described thus: qHTS assay to identify small molecule antagonists of the estrogen related receptor (ERR) signaling pathway from Tox21 library - cell viability counter screen (AID 1224834). Further: nearly all actives have a fitted effect of over 30% in size. To be noted: ERR reporter cells viability, CellTiter-Fluor, 17.5 h; series mostly up to 92.4 µM. Put shortly:
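Counter screen run in ERR cells (2,000 cells/well): cells pre-incubated 6 h, then treated with compounds for 17.5 h at 37 C. Fluorescence was read 30 min after CellTiter-Fluor addition.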

For test [7], the target named is Luciferin 4-monooxygenase (Photinus pyralis) (UniProt P08659). Kind of test: qHTS assay to identify small molecule inhibitors of firefly luciferase (AID 1224835). Further: nearly all actives have a fitted effect of over 25% in size. Further: potency means the concentration at half of the fitted maximal effect. To be noted: purified P. pyralis luciferase, luminescence inhibition; series mostly up to 115 µM. The procedure, abridged:
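Inhibition of purified Photinus luciferase is measured by luminescence. Substrate levels (D-luciferin, ATP) sit at their KM values. Each compound is tested in a concentration series.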

Test [8] is described as follows: qHTS assay to identify small molecule agonists of the constitutive androstane receptor (CAR) signaling pathway - cell viability counter screen (AID 1224836). Further: nearly all actives have a fitted effect of over 45% in size. To be noted: HepG2-CYP2B6-hCAR viability, CellTiter-Fluor, 23 h, PK11195 added to every well; series mostly up to 92.4 µM. The procedure, abridged: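 Using CellTiter-Fluor, viability of HepG2 cells harbouring hCAR and CYP2B6-2.2kb was measured following 23 h incubation with a 15-concentration compound series plus PK11195 (0.75 uM final).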

A short description of test [9]: qHTS assay to identify small molecule antagonists of the constitutive androstane receptor (CAR) signaling pathway - cell viability counter screen (AID 1224837). Further: nearly all actives have a fitted effect of over 45% in size. To be noted: HepG2-CYP2B6-hCAR viability, CellTiter-Fluor, 23 h, co-treated with 50 nM CITCO; series mostly up to 92.4 µM. The procedure, abridged: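 CITCO at 50 nM final was added alongside compounds (15 concentrations) to double-stable hCAR/CYP2B6-2.2kb HepG2 cells. Following 23 hr at 37 C, cell viability was quantified by CellTiter-Fluor fluorescence intensity.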

Test [10] is described as follows: qHTS assay to identify small molecule antagonists of the estrogen related receptor signaling pathway with the pleiotropic PPARgamma coactivator (PGC) from Tox21 10K library - cell viability counter screen (AID 1224840; active means well fitted cell-killing curve with a large enough effect in the repeat runs, not every such curve was filed as active; further: nearly all actives have a fitted effect of over 40% in size). Particulars: PGC/ERR reporter cells viability, CellTiter-Fluor, 17.5 h; series mostly up to 92.4 µM. The procedure, abridged: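 Readout: fluorescence intensity from CellTiter-Fluor after 30 min at 37 C/5% CO2. Preceded by 17.5 h treatment of PGC/ERR cells with DMSO-dissolved compounds, added 6 h post-seeding.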

Test [11] addresses Thyrotropin receptor (Homo sapiens) (UniProt P16473). Kind of test: qHTS assay to identify small molecule agonists of the thyroid stimulating hormone receptor (TSHR) signaling pathway (AID 1224843; calls by dose curve; further: nearly all actives have a fitted effect of over 45% in size). To be noted: TSHR-HEK293 cells, cAMP HTRF, agonist mode, 30 min; series mostly up to 92.4 µM. Put shortly:
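Agonist activity read as cAMP rise via d2/cryptate HTRF competition, 1 h room-temperature detection, in HEK293 cells expressing TSHR. Fifteen-point titrations, each run in triplicate, with a 30 min room-temperature incubation beforehand.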

Test [12] is described as follows: qHTS assay to identify small molecule agonists of the hypoxia (HIF-1) signaling pathway - cell viability counter screen (AID 1224844; calls by dose curve; further: nearly all actives have a fitted effect of over 50% in size). Particulars: HRE-bla ME-180 viability, CellTiter-Glo luminescence, 17 h; series mostly up to 76.8 µM. The procedure, abridged: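 In this counter screen, HRE-bla ME-180 cell viability after 17 hrs of compound exposure at 37C was read by CellTiter-Glo luminescence, multiplexed with the beta-lactamase reporter measurement.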

Test [13] can be described thus: qHTS assay to identify small molecule agonists of H2AX (AID 1224845; active means well fitted activation curve with a large enough effect in the signal ratio in the repeat runs, not every such curve was filed as active; the % refers to the signal ratio). To be noted: CHO-K1 phospho-H2AX Ser139 HTRF, 3 h; series mostly up to 154 µM. Put shortly:
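Phospho-H2AX Ser139 measured by HTRF (ex 320 nm; em 665 and 620 nm) after 24 hr antibody incubation. Compounds, 15 concentrations, 0.76% DMSO, were applied to CHO-K1 cells for 3hr at 37C before lysis.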

Test [14] can be described thus: qHTS assay to identify small molecule agonists of the hypoxia (HIF-1) signaling pathway (AID 1224846; active means well fitted activation curve with a large enough effect in the signal ratio in the repeat runs, not every such curve was filed as active; the % refers to the signal ratio). Particulars: HRE-bla ME-180 cells, beta-lactamase ratio, 17 h; series mostly up to 76.8 µM. The procedure, abridged: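 ME-180 HRE-bla reporter cells; compounds in DMSO, 17 h at 37C; read-out beta-lactamase via CCF4-AM FRET.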
Test [15] deals with Nuclear receptor subfamily 1 group I member 3 (Homo sapiens) (UniProt Q14994). In words: qHTS assay to identify small molecule antagonists of the constitutive androstane receptor (CAR) signaling pathway (AID 1224838). Further: nearly all actives have a fitted effect of over 40% in size. Particulars: HepG2-CYP2B6-hCAR luciferase, CITCO-stimulated, 24 h; series mostly up to 92.4 µM. Put shortly:
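Inhibition of CITCO-driven (50 nM final) CYP2B6 reporter expression is measured in HepG2 cells stably carrying hCAR. Fifteen compound concentrations are applied for 24 h at 37 C, followed by luciferase luminescence.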

The target is the same in test [16]. Kind of test: qHTS assay to identify small molecule agonists of the constitutive androstane receptor (CAR) signaling pathway (AID 1224839). Further: nearly all actives have a fitted effect of over 15% in size. Further: potency means the concentration at half of the fitted maximal effect. Particulars: HepG2 hCAR CYP2B6-luciferase, agonist mode, 24 h; series mostly up to 92.4 µM. Put shortly:
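Double-stable HepG2 cells (hCAR, CYP2B6-2.2kb) seeded 4 h before compound addition. Exposure 24 h with 0.75 uM PK11195 final. Luciferase detected by ONE-Glo.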

Test [17] can be described thus: qHTS assay to identify small molecule antagonists of the estrogen related receptor signaling pathway with the pleiotropic PPARgamma coactivator (PGC) from Tox21 10K library (AID 1224841; call rule not given here; further: actives are mostly falling curves and most rising ones were filed inactive; nearly all actives have a fitted effect of over 50% in size). Particulars: PGC/ERR reporter cell line, ONE-Glo luciferase, 18 h; series mostly up to 92.4 µM. The procedure, abridged: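 One-Glo luminescence, measured after half an hour at room temperature, quantified reporter output of PGC/ERR cells. These had been plated at 2,000 per well, incubated 6 h, dosed with compounds in DMSO, then kept 18 h at 37 C.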

Test [18] in a line: qHTS assay to identify small molecule agonists of the estrogen related receptor signaling pathway with the pleiotropic PPARgamma coactivator (PGC) from Tox21 10K library (AID 1224842). Further: nearly all actives have a fitted effect of over 15% in size. To be noted: PGC/ERR reporter cell line, luciferase ONE-Glo, 18 h; series mostly up to 92.4 µM. The procedure, abridged: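 Luminescence from One-Glo (30 min, room temperature) measured after PGC/ERR cells had 18 h at 37 C with pinned compound (23 nL in DMSO). Cells had been seeded at 2,000 per well and pre-incubated 6 h.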

“And” between values parts separate entries of the source, which are not always exact repeats. Equal entries are not always repeated. Records with an inconclusive call do not appear. Where a structure was tested more than once in an assay, its records may differ in their call. The source made the active and inactive calls. Unless noted, the call rests on the fitted dose curve; in most records, active means well fitted curve in the direction sought with a large enough effect in the repeat runs; inconclusive means weak or mixed curves; inactive means no such curve, though single readings can be large; an effect the other way counts as inactive or inconclusive.

Luciferin 4-monooxygenase (Photinus pyralis), sequence (P08659 whole entry, looked up): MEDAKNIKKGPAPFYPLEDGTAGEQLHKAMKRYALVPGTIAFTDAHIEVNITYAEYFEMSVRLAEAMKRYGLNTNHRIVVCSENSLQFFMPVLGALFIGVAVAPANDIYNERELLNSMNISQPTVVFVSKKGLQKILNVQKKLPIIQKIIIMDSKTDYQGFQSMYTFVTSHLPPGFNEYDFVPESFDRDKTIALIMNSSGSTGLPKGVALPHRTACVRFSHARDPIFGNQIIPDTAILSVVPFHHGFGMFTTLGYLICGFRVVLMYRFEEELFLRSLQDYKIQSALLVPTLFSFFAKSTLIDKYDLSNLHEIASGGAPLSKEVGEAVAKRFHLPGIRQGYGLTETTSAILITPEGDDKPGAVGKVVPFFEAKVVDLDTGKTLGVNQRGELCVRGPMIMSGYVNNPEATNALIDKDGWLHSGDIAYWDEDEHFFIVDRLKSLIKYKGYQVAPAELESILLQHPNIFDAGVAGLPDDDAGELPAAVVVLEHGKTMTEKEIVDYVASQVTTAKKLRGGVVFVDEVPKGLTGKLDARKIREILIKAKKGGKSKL
Thyrotropin receptor (Homo sapiens), sequence (P16473 whole entry, looked up): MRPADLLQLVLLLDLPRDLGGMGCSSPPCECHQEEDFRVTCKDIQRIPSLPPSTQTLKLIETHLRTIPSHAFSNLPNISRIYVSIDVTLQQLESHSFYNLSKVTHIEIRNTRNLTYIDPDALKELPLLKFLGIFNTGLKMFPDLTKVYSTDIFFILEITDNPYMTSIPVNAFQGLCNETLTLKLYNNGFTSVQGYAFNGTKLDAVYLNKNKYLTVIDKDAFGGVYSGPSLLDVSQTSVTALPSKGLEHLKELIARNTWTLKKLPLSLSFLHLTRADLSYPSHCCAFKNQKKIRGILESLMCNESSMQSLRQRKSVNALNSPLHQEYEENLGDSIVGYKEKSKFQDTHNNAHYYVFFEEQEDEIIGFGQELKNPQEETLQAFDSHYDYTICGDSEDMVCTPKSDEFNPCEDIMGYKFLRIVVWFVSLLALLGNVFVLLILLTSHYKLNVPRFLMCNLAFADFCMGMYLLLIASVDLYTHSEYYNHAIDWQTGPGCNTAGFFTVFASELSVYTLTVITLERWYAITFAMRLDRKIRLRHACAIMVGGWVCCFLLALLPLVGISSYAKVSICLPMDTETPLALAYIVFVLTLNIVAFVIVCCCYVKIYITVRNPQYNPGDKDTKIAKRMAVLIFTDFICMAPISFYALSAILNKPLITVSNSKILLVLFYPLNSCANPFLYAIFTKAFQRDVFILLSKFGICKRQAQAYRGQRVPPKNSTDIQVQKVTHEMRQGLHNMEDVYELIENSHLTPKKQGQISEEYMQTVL
Nuclear receptor subfamily 1 group I member 3 (Homo sapiens), sequence (Q14994 whole entry, looked up): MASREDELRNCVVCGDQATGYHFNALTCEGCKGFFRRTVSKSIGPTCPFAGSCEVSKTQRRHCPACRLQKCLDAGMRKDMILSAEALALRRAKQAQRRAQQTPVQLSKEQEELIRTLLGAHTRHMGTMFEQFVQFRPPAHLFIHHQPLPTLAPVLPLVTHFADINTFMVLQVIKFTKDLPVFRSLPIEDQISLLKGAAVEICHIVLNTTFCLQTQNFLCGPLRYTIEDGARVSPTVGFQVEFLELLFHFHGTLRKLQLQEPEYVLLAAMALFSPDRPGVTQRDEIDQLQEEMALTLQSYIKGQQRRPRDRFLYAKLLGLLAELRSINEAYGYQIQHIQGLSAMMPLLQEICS
Retinoic acid receptor RXR-alpha (Homo sapiens), sequence (P19793 whole entry, looked up): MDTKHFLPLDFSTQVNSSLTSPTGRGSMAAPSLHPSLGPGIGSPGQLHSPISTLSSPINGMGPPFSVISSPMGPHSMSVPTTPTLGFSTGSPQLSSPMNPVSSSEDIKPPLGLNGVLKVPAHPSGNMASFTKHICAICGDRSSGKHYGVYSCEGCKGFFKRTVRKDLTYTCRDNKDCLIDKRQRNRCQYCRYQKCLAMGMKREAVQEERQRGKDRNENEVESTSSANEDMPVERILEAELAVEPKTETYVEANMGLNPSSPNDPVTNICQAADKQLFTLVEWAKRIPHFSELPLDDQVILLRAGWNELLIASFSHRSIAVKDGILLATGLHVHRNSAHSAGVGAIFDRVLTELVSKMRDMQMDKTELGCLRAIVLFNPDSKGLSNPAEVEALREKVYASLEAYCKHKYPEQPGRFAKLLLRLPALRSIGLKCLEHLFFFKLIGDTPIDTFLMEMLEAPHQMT

Turning to `Cc1cc(C)c(C)cc1C`, the Potency result in test [1], in test [2], in test [4], in test [5], in test [6] and in test [7] was “inactive” each time. In addition, the Potency result in test [8], in [9], in test [10], in test [11], in [12] and in [13] was “inactive” each time. Moreover, the result in test [3] and in test [14] was inactive.

`Cc1ccc(N(C)C)cc1`: the Potency result in test [1], in test [2], in test [4], in [5], in test [6] and in test [7] was “inactive” each time. Also, the Potency result in [8], in [9], in test [15], in test [10], in [11] and in test [12] was “inactive” throughout. Besides, the Potency result in test [13] is “inactive”. For the same molecule, the outcome in test [3] and in [14] was inactive. Also, the Potency result in test [16] was “inactive and 27.3 µM (active)”.

As for `O=C(CC(C(=O)OC1CCCCC1)S(=O)(=O)O)OC1CCCCC1` (configuration not stated), the Potency result in test [1], in test [2], in [5], in [6], in test [7] and in test [8] was “inactive” in each case. Moreover, the Potency result in test [9], in test [15], in test [16], in test [10], in test [17] and in [11] was “inactive” in each case. In addition, the Potency result in test [12] and in test [13] was “inactive” throughout. The molecule was classed as inactive in test [3], in [18] and in [14].

As for `c1ccc2c(c1)ccc1ccccc12`, the Potency result in test [1], in [2], in test [5], in [6], in [8] and in [9] was “inactive” in each case. Further, the Potency result in test [15], in test [16], in test [10], in [17], in [12] and in test [13] was “inactive” each time. In addition, the outcome in test [3], in test [18] and in [14] was inactive. In addition, the Potency in test [7] was 34.6 µM (active) and 56.4 µM (active).

Consider `CC(=O)Nc1ccccc1`, for which the Potency entry in [1], in test [2], in [5], in test [6], in test [7] and in [8] was “inactive” each time. The Potency result in test [9], in test [15], in [16], in [10], in test [11] and in test [12] was “inactive” each time. Besides, the Potency entry in test [13] is “inactive”. Also, the molecule was classed as inactive in test [3] and in test [14].

As for `O=C(O)[C@H](O)[C@@H](O)[C@H](O)[C@H](O)CO`, the Potency entry in test [1], in [2], in test [4], in test [5], in [6] and in [7] was “inactive” each time. For the same molecule, the Potency result in test [8], in test [9], in test [10], in [12] and in test [13] was “inactive” in each case. Besides, the outcome in test [3] and in test [14] was inactive.

With `CCCCCCCCCCCCS`, the Potency result in test [1], in test [2], in test [5], in [6], in test [7] and in test [8] was “inactive” in each case. The Potency entry in [9], in test [15], in test [16], in test [10], in test [11] and in [12] was “inactive” throughout. Further, the Potency result in [13] is “inactive”. The outcome in test [3] and in test [14] was inactive.

`CCc1cccc(C)c1N`: the Potency result in test [1], in test [2], in test [4], in [5], in test [6] and in [7] was “inactive” throughout. The Potency result in test [8], in [9], in test [10], in test [17], in test [11] and in [12] was “inactive” each time. For the same molecule, the Potency entry in test [13] is “inactive”. The call in test [3], in test [18] and in test [14] was inactive.

For `CC(=O)OCC(=O)[C@@]12N=C(C)O[C@@H]1C[C@H]1[C@@H]3CCC4=CC(=O)C=C[C@]4(C)[C@H]3[C@@H](O)C[C@@]12C`, the Potency entry in test [1], in [2], in test [5], in test [6], in test [7] and in [8] was “inactive” each time. The Potency result in test [9], in test [15], in test [16], in [10], in [11] and in test [12] was “inactive” throughout. Further, in [13], the Potency result is “inactive”. For the same molecule, the result in test [3] and in [14] was inactive.

These data come from PubChem BioAssay (Tox21).
